Reference: PubChem BioAssay AID652042 (Broad Institute, 2013)
About 350 (32%) of roughly 1,100 compounds were called active. The rule behind the calls is not given here. A selection follows. Results with a measured potency or affinity are listed apart.

Assay: CEM21 lymphoblast cell cytotoxicity, dose response, cytotoxicity control for viral fusion inhibitor project, CellTiter-Glo luminescence, cherry-picked (AID 652042)
Settings: CEM21 cells viability, CellTiter-Glo ATP luminescence, 24 h; series mostly up to 35 µM

| Structure (SMILES) | activity change, negative = cytotoxicity |
| --- | --- |
| CC[C@@]12C(=O)N(c3ccc(OC)cc3)C(=O)N1[C@H](c1ccc(Cl)cc1)[C@@H]1C(=O)N(C3CCCCC3)C(=O)[C@@H]12 | inactive |
| Cn1c(-c2ccc(Cl)cc2)ccc(C#N)c1=O | inactive |
| O=S(=O)(NC1CC1)c1ccc(S(=O)(=O)N2CCCc3ccccc32)cc1 | inactive |
| Cc1ccc(OCCCCNC(C)c2ccccc2)c(C)c1 (centres undefined) | 1.82% [at 8 µM] (inactive) |
| CC(C)OP(=O)(Nc1cccc2ccccc12)OC(C)C | inactive |
| O=C(c1ccccc1F)N1CCN(Cc2cccc(Cl)c2)CC1 | inactive |
| COc1ccccc1CN(C)C(=O)CN1CCN(C(=O)c2cccs2)CC1 | inactive |
| O=C(CCCC(=O)N(c1ccc2c(c1)OCCO2)C(C(=O)NC1CCCCC1)c1ccc(F)cc1)Nc1ccccn1 (centres undefined) | inactive |
| Nc1ccn([C@@H]2O[C@H](C(=O)NCc3ccc4c(c3)OCO4)[C@@H](O)[C@H]2O)c(=O)n1 | inactive |
| Nc1ccn(C2OC(COC(=O)C34CC5CC(CC(C5)C3)C4)C(O)C2O)c(=O)n1 (centres undefined) | inactive |
| C[C@@]12CC(=O)NC1N(C(=O)c1cccc(C(F)(F)F)c1)C(c1ccccc1O)C2 (some centres undefined) | inactive |
| COc1ccc(CC(=O)Nc2cccc(S(=O)(=O)N3CCCCCC3)c2)cc1OC | inactive |
| COc1ccc(NS(=O)(=O)c2cccc(C(=O)NNC(=O)CNC(=O)c3ccc(C)cc3)c2)cc1 | inactive |
| CC1CCCC(C)N1CCCNC(=O)c1nn(C)c2c1CSc1ccccc1-2 (centres undefined) | inactive |
| Cc1cc(N2CCN(c3nc4ccccc4s3)CC2)n2ncnc2n1 | inactive |
| Cc1cccc(C)c1NC(=O)CCCSc1nnc(-c2ccc(Cl)cc2)n1-c1ccccc1 | inactive |
| O=C(NCc1ccco1)c1ccc(Cn2c(=O)c3ccccc3n(Cc3cccc(Cl)c3)c2=O)cc1 | inactive |
| Cc1cc(C(=O)N2CCC(C(=O)O)CC2)c(C(F)(F)F)o1 | inactive |
| COc1ccc(-c2cn[nH]c2N)c(OC)c1 | inactive |
| CCCCS(=O)(=O)N1CCN(C(=O)C(=O)c2cccc(C(F)(F)F)c2)CC1 | inactive |
| O=C(Nc1ccc(Cl)cc1)Nc1cccc(C(=O)O)c1 | inactive |

| Structure (SMILES) | activity change, negative = cytotoxicity |
| --- | --- |
| CCN(CC)S(=O)(=O)c1cccc(S(=O)(=O)c2cccc(S(=O)(=O)N(CC)CC)c2)c1 | inactive |
| CCN(C1CCCCC1)S(=O)(=O)c1ccc(S(=O)(=O)N(CC(=O)Nc2ccccc2)C2CC2)cc1 | inactive |
| Cc1cc(Nc2cccc(C(F)(F)F)c2)cc(=O)n1-c1cccc(C(F)(F)F)c1 | inactive |
| O=C(Nc1cccc(C(F)(F)F)c1)c1ccc(Cn2cc(Br)cn2)o1 | inactive |
| CCN(C[C@H]1N[C@@](CC)(C(=O)OC)[C@H]2C(=O)N(Cc3ccccc3)C(=O)[C@@H]12)S(=O)(=O)c1ccc(C(F)(F)F)cc1 | inactive |
| O=C(NC1CCCCC1)C(c1ccc(Cl)cc1)N(C(=O)c1cnccn1)c1ccc2c(c1)OCO2 (centres undefined) | inactive |
| COc1ccc(N2CCn3c2nc2c3c(=O)n(CCCc3ccccc3)c(=O)n2C)c(OC)c1 | inactive |
| CCN1C(=O)[C@H]2[C@@H](c3ccc(C(F)(F)F)cc3)N[C@]3(CCCN(Cc4ccccc4)C3=O)[C@H]2C1=O | inactive |
| CCC(C(=O)c1ccccc1)N(C(=O)c1ccccc1Cl)N1C(=O)C2C3C=CC(C3)C2C1=O (centres undefined) | inactive |
| CC[C@@]1(C(=O)OC)N[C@H](CN(C)S(=O)(=O)c2ccc(-c3ccccc3)cc2)[C@@H]2C(=O)N(Cc3ccccc3)C(=O)[C@@H]21 | inactive |
| O=C(Cc1ccc(Cl)cc1Cl)Nc1ccncc1 | inactive |
| CCN(C[C@H]1N[C@@](CC)(C(=O)OC)[C@H]2C(=O)N(Cc3ccccc3)C(=O)[C@@H]12)C(=O)Nc1ccc(Cl)cc1 | inactive |
| CCN(CC)C(=O)c1ncn2c1C(=O)NC[C@@H]2C | inactive |
| CCc1ccc2[nH]c(=O)c(C(c3nnnn3Cc3ccc(OC)cc3)N3CCOCC3)cc2c1 (centres undefined) | inactive |
| Cc1ccc(C(=O)Nc2cccc(C(=O)O)c2)cc1 | inactive |
| CCc1nnc(NC(=O)[C@@H](NC(=O)c2cccc(S(=O)(=O)N(CC)CC)c2)C(C)C)s1 | inactive |
| COc1ccc(C2N(S(=O)(=O)c3ccc(C)cc3)CCN2S(=O)(=O)c2ccc(C)cc2)cc1 | inactive |
| Cc1ccccc1S(=O)(=O)N1C[C@H]2[C@H]3C(=O)N(C4CCCCC4)C(=O)[C@H]3CC(=O)[C@H]2[C@@H]1c1ccc(Cl)cc1 | inactive |
| O=C(NCc1cccnc1)c1c[nH]c2cc3c(cc2c1=O)OCCO3 | inactive |
| CC[C@@]1(C(=O)OC)N[C@H](CN(C)C(=O)c2ccc(C(C)(C)C)cc2)[C@@H]2C(=O)N(Cc3ccccc3)C(=O)[C@@H]21 | inactive |
| N#Cc1ccc(CSc2nnc(COc3ccccc3)n2-c2ccccc2)cc1 | inactive |

| Structure (SMILES) | activity change, negative = cytotoxicity |
| --- | --- |
| Cc1cc(C(=O)CN2C(=O)c3ccccc3S2(=O)=O)c(C)n1C(C)C | inactive |
| O=C(Nc1ccc(S(=O)(=O)N2CCN(Cc3ccccc3)CC2)cc1)c1cnccn1 | inactive |
| O=C(Nc1nc(-c2ccc3c(c2)OCO3)cs1)c1ccncc1 | inactive |
| Cc1ccc2c(CN3CCN(S(=O)(=O)c4ccc5c(c4)OCCO5)CC3)cc(=O)oc2c1C | inactive |
| Cc1ccc(N2C(=O)CC(c3ccsc3)C3=C2CC(C)(C)CC3=O)cc1 (centres undefined) | inactive |
| CCN(CC)c1ncnc2ccc(Br)cc12 | inactive |
| O=S(=O)(Nc1nc2ccccc2nc1Nc1cccc(S(=O)(=O)N2CCCCC2)c1)c1ccccc1 | inactive |
| O=C(N/N=C/c1sc(N2CCOCC2)nc1-c1ccccc1)c1cccc(S(=O)(=O)N2CCOCC2)c1 | inactive |
| CC(=O)OC1c2ccccc2C(=O)N1c1ccccc1C (centres undefined) | inactive |
| O=C1COc2ccc(-c3csc(=Nc4ccc(OC(F)F)cc4)n3CC3CCCO3)cc2N1 (centres undefined) | inactive |
| COc1ccc(NC(=O)C2(C)CCN2Cc2ccccc2OC(F)F)cc1OC (centres undefined) | inactive |
| CC1(C(=O)NCc2cccc3ccccc23)CCN1Cc1ccc(-c2ccccc2)o1 (centres undefined) | inactive |
| CC(=O)C1=C(C)N(Cc2ccc(Cl)cc2)C(=S)NC1c1cccc(Br)c1 (centres undefined) | inactive |
| CCCC#Cc1ccc2c(c1)O[C@@H](CN(C)S(=O)(=O)c1cccc(F)c1)[C@@H](C)CN([C@@H](C)CO)S2(=O)=O | inactive |
| C[C@H](CO)N1C[C@H](C)[C@H](CN(C)S(=O)(=O)c2cccs2)Oc2ccc(NC(=O)C3CCCCC3)cc2CC1=O | inactive |
| C[C@H](CO)N1C[C@H](C)[C@@H](CN(C)C(=O)NC2CCCCC2)Oc2c(cccc2N(C)C)C1=O | inactive |
| CCCC#Cc1ccc2c(c1)O[C@@H](CN(C)S(=O)(=O)c1cccc(F)c1)[C@@H](C)CN([C@H](C)CO)S2(=O)=O | inactive |
| O=c1c2ccccc2nnn1CSc1nnc(COc2ccc(Cl)cc2)n1Cc1ccco1 | 5.32% [at 8 µM] (inactive) |
| CC(NC(=O)c1ccccc1NC(=O)CN1CCc2ccccc2C1)c1ccccc1 (centres undefined) | inactive |
| O=C(O)C[C@@H]1C=C[C@@H](NC(=O)Nc2ccccc2)[C@H](CO)O1 | inactive |
| C[C@@H]1CN([C@@H](C)CO)C(=O)c2cccc(NS(=O)(=O)c3cccs3)c2O[C@@H]1CN(C)Cc1ccc(C(F)(F)F)cc1 | inactive |

| Structure (SMILES) | activity change, negative = cytotoxicity |
| --- | --- |
| O=C(O)C[C@@H]1C=C[C@H](NC(=O)Nc2ccccc2)[C@H](CO)O1 | inactive |
| C[C@H]1Cn2cnc(C(=O)N3CCN(c4ccccc4)CC3)c2C(=O)N1 | inactive |
| COc1ccccc1NC(=O)N[C@@H]1CC[C@H](CC(=O)N[C@H](C)c2ccccc2)O[C@@H]1CO | inactive |
| C=C1CCN([C@@H](Cc2ccccc2)C(=O)Nc2ccc(OC)cc2)S(=O)(=O)c2ccccc21 | inactive |
| O=C(Nc1nc(COc2ccccc2)cs1)C12CC3CC(CC(C3)C1)C2 | inactive |
| CN1CCN(c2ccccc2NC(=O)C(Cc2ccccc2)n2cccc2)CC1 (centres undefined) | inactive |
| CC(=O)c1ccc(S(=O)(=O)N2CCN(c3nc4c(C)c(C)ccc4cc3C#N)CC2)cc1 | inactive |
| OCC[C@@H]1C[C@@H](O)[C@H](O)[C@]2(OCc3ccccc32)O1 | inactive |
| COc1ccc(NC(=O)Nc2ccc3c(c2)C(=O)N([C@H](C)CO)C[C@H](C)[C@H](CN(C)Cc2ccncc2)OCCCC[C@H](C)O3)cc1 | inactive |
| COc1ccccc1S(=O)(=O)Nc1ccc2c(c1)C(=O)N(C)C[C@@H](OC)[C@@H](C)CN[C@@H](C)CO2 | inactive |
| Cc1ccc2c(c1)[C@H]1[C@H](CO2)[C@H](c2ccccc2)[C@]2(C)C(=O)N(CC3CCCO3)CC(=O)N12 (some centres undefined) | inactive |
| CCOC(=O)C(C)Oc1cccc2c(=O)n(CC(=O)NCCc3ccc(OC)c(OC)c3)ccc12 (centres undefined) | inactive |
| COc1ccc(Cl)cc1NC(=O)CN(C)C(=O)CCCc1c[nH]c2ccccc12 | inactive |
| CC(C)CN(C(=O)C(c1ccccc1)c1ccccc1)c1c(N)n(CC(C)C)c(=O)[nH]c1=O | inactive |
| O=C(Nc1ccc(Cl)cc1)C1CCCN(C2=NS(=O)(=O)c3ccccc32)C1 (centres undefined) | inactive |
| CCS(=O)(=O)Nc1ccc2c(c1)C(=O)N(C)C[C@H](OC)[C@@H](C)CN(C(=O)C1CCC1)[C@H](C)CO2 | inactive |
| CCc1ccc(-c2cn3nc(C)c(C)nc3n2)cc1 | inactive |
| COC(=O)[C@@]1(C)[C@H]2C(=O)N(Cc3ccccc3)C(=O)[C@H]2[C@H]2CN=C(SCC3CC3)N21 | inactive |
| COc1ccc(NC(=O)Nc2ccc3c(c2)C(=O)N([C@H](C)CO)C[C@H](C)[C@H](CN(C)S(=O)(=O)c2ccc(OC)cc2)O3)cc1 | inactive |
| C[C@@H]1CN([C@@H](C)CO)S(=O)(=O)c2ccc(-c3cccc(F)c3)cc2O[C@@H]1CN(C)S(=O)(=O)c1ccc(F)cc1 | inactive |
| COc1ccc(S(=O)(=O)Nc2ccc3c(c2)CC(=O)N([C@@H](C)CO)C[C@H](C)[C@H](CN(C)S(=O)(=O)c2ccc(F)cc2)O3)cc1 | inactive |
